Active and inactive are the calls of the source. Rule for the calls: active = hit-call score of the fitted dose curve at least 0.9, where 1 is the maximum; inactive = score below 0.9.
Experiments:
Details in all cases: mRNA level, 48 h; actives raise or lower the signal
[1] = read-out: matrix metalloproteinase-3 (MMP3), MMP3 (gene 4314); assay: LTEA_HepaRG_MMP3: Life Technologies and Expression Analysis (LTEA) Assay for matrix metalloproteinase-3 (MMP3) using HepaRG (AID 2283519)
In short: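 Differentiated human HepaRG cells, plated 48 h on collagen I, were exposed in duplicate for 48 h in serum-free induction medium to eight half-log concentrations up to 100 uM in 0.5% DMSO. MMP3 mRNA was quantified by TaqMan qRT-PCR, normalised to ACTB, GAPDH and POLR2A.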

[2] = read-out: Paternally Expressed 10 (PEG10), PEG10 (gene 23089); assay: LTEA_HepaRG_PEG10: Life Technologies and Expression Analysis (LTEA) Assay for Paternally Expressed 10 (PEG10) using HepaRG (AID 2283520)
In short: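 Differentiated HepaRG cells, plated 48 h then switched to serum-free induction medium, were exposed in duplicate for 48 h to eight half-log concentrations topping at 100 uM in 0.5% DMSO. PEG10 mRNA was quantified by TaqMan qRT-PCR, normalised to ACTB, GAPDH and POLR2A.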

[3] = read-out: Nuclear factor NF-kappa-B p105 subunit (Homo sapiens) (UniProt P19838); assay: LTEA_HepaRG_NFKB1: Life Technologies and Expression Analysis (LTEA) Assay for Nuclear Factor Kappa B Subunit 1 (NFKB1) using HepaRG (AID 2283521)
In short: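 Human HepaRG cells receive eight half-log concentrations, highest 100 uM, for 48 h. NFKB1 expression is then quantified by qRT-PCR and analysed for up- or down-regulation relative to 0.5% DMSO vehicle.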

[4] = read-out: Protein phosphatase 2A (PPP2R4), PTPA (gene 5524); assay: LTEA_HepaRG_PPP2R4: Life Technologies and Expression Analysis (LTEA) Assay for Protein phosphatase 2A (PPP2R4) using HepaRG (AID 2283522)
In short: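 Differentiated HepaRG cells in serum-free induction medium were exposed in duplicate for 48 h to eight concentrations, top 100 uM with half-log dilutions, in 0.5% DMSO. PPP2R4 mRNA was quantified by TaqMan qRT-PCR, normalized to ACTB, GAPDH and POLR2A.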

[5] = read-out: Phosphatase and tensin (PTEN), PTEN (gene 5728); assay: LTEA_HepaRG_PTEN: Life Technologies and Expression Analysis (LTEA) Assay for Phosphatase and tensin (PTEN) using HepaRG (AID 2283523)
In short: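 Differentiated human HepaRG cells, plated 48 h then switched to serum-free induction medium, were exposed in duplicate for 48 h to eight half-log concentrations up to 100 uM in 0.5% DMSO. PTEN mRNA measured by TaqMan qRT-PCR, normalized to ACTB/GAPDH/POLR2A, bidirectional fit versus DMSO.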

[6] = read-out: solute carrier (SLC22A1), SLC22A1 (gene 6580); assay: LTEA_HepaRG_SLC22A1: Life Technologies and Expression Analysis (LTEA) Assay for solute carrier (SLC22A1) using HepaRG (AID 2283524)
In short: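 Human HepaRG cells were plated 48 h, switched to serum-free induction medium, then exposed in duplicate for 48 h to 8-point half-log series from 100 uM in 0.5% DMSO. SLC22A1 mRNA measured by qRT-PCR, normalized to ACTB/GAPDH/POLR2A, fitted bidirectionally versus DMSO.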

[7] = read-out: Pyruvate Dehydrogenase Kinase 4 (PDK4), PDK4 (gene 5166); assay: LTEA_HepaRG_PDK4: Life Technologies and Expression Analysis (LTEA) Assay for Pyruvate Dehydrogenase Kinase 4 (PDK4) using HepaRG (AID 2283525)
In short: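 Differentiated human HepaRG cells, pre-cultured 48 h, were exposed in duplicate for 48 h in serum-free induction medium to eight half-log concentrations up to 100 uM in 0.5% DMSO. PDK4 mRNA was quantified by qRT-PCR, normalized to ACTB, GAPDH and POLR2A, bidirectional fitting versus DMSO.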

[8] = read-out: NAD(P)H dehydrogenase [quinone] 1 (NQO1), NQO1 (gene 1728); assay: LTEA_HepaRG_NQO1: Life Technologies and Expression Analysis (LTEA) Assay for NAD(P)H dehydrogenase [quinone] 1 (NQO1) using HepaRG (AID 2283526)
In short: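 Differentiated HepaRG cells, plated 48 h and then switched to serum-free induction medium, were exposed in duplicate for 48 h to 8-point half-log concentrations up to 100 uM in 0.5% DMSO. mRNA measured by qRT-PCR, normalized to ACTB, GAPDH, POLR2A; bidirectional fit versus DMSO.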

[9] = read-out: Nuclear factor erythroid 2-related factor 2 (Homo sapiens) (UniProt Q16236); assay: LTEA_HepaRG_NFE2L2: Life Technologies and Expression Analysis (LTEA) Assay for Nuclear factor erythroid 2-related factor 2 (NFE2L2) Transcription Factor using HepaRG (AID 2283527);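 note: TaqMan qRT-PCR transcript level normalised to ACTB GAPDH and POLR2A housekeeping genes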
In short: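 Differentiated human HepaRG cells in serum-free induction medium were exposed for 48 h to eight concentrations (top 100 uM, half-log dilutions, 0.5% DMSO), in duplicate. NFE2L2 mRNA was quantified by TaqMan qRT-PCR, normalized to ACTB, GAPDH and POLR2A, with bidirectional fitting versus DMSO.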

[10] = read-out: succinate dehydrogenase complex iron sulfur subunit B (SDHB), SDHB (gene 6390); assay: LTEA_HepaRG_SDHB: Life Technologies and Expression Analysis (LTEA) Assay for succinate dehydrogenase complex iron sulfur subunit B (SDHB) using HepaRG (AID 2283528)
In short: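 A human HepaRG culture in serum-free induction medium received test chemicals for 48 h over an eight-point range capped at 100 uM. SDHB expression change was quantified by qRT-PCR.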

[11] = read-out: Signal transducer and activator of transcription 3 (Homo sapiens) (UniProt P40763); assay: LTEA_HepaRG_STAT3: Life Technologies and Expression Analysis (LTEA) Assay for Signal transducer and activator of transcription (STAT3) using HepaRG (AID 2283529)
In short: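 Differentiated human HepaRG cells in serum-free induction medium were exposed in duplicate for 48 h to eight half-log concentrations up to 100 uM in 0.5% DMSO. STAT3 mRNA was quantified by TaqMan qRT-PCR, normalized to ACTB, GAPDH and POLR2A, and fitted bidirectionally against DMSO.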

[12] = read-out: solute carrier (SLCO1B1), SLCO1B1 (gene 10599); assay: LTEA_HepaRG_SLCO1B1: Life Technologies and Expression Analysis (LTEA) Assay for solute carrier (SLCO1B1) using HepaRG (AID 2283530)
In short: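 Gain or loss of SLCO1B1 mRNA is fitted against the 0.5% DMSO vehicle in human HepaRG liver cells treated 48 h at up to 100 uM in half-log steps. Expression comes from qRT-PCR normalized to endogenous controls.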

[13] = read-out: sulfotransferase 2A1 (SULT2A1), SULT2A1 (gene 6822); assay: LTEA_HepaRG_SULT2A1: Life Technologies and Expression Analysis (LTEA) Assay for sulfotransferase 2A1 (SULT2A1) using HepaRG (AID 2283531)
In short: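 Cells were plated and cultured 48 h, switched to serum-free induction medium, then dosed in duplicate for 48 h (8 concentrations, max 100 uM). RNA was isolated and SULT2A1 expression measured by qRT-PCR; gain or loss of signal fitted relative to DMSO.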

[14] = read-out: Transforming Growth Factor (TGFA), TGFA (gene 7039); assay: LTEA_HepaRG_TGFA: Life Technologies and Expression Analysis (LTEA) Assay for Transforming Growth Factor (TGFA) using HepaRG (AID 2283532)
In short: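 Differentiated human HepaRG cells, plated 48 h then switched to serum-free induction medium, were exposed in duplicate for 48 h to 8-point half-log series from 100 uM in 0.5% DMSO. TGFA mRNA measured by qRT-PCR, normalized to ACTB/GAPDH/POLR2A, bidirectional fit versus DMSO.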

[15] = read-out: Transforming Growth Factor (TGFB1), TGFB1 (gene 7040); assay: LTEA_HepaRG_TGFB1: Life Technologies and Expression Analysis (LTEA) Assay for Transforming Growth Factor (TGFB1) Transporter using HepaRG (AID 2283533)
In short: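 Expression change of TGFB1 in human HepaRG cells is measured after a 48 h chemical exposure, up to 100 uM in 0.5% DMSO vehicle. Curves are fitted in both directions relative to the DMSO baseline.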

[16] = read-out: Tumor necrosis factor receptor 1 (TNFRSF1A), TNFRSF1A (gene 7132); assay: LTEA_HepaRG_TNFRSF1A: Life Technologies and Expression Analysis (LTEA) Assay for Tumor necrosis factor receptor 1 (TNFRSF1A) using HepaRG (AID 2283535)
In short: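 Expression of TNFRSF1A in human HepaRG liver cells was measured by qRT-PCR 48 h after chemical dosing (maximum 100 uM). Bidirectional curve fitting used 0.5% DMSO as baseline.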

[17] = read-out: Thyroid Hormone Responsive (THRSP), THRSP (gene 7069); assay: LTEA_HepaRG_THRSP: Life Technologies and Expression Analysis (LTEA) Assay for Thyroid Hormone Responsive (THRSP) using HepaRG (AID 2283536)
In short: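 Differentiated human HepaRG cells were exposed in duplicate for 48 h in serum-free induction medium to eight concentrations (top 100 uM, half-log steps, 0.5% DMSO). Expression was quantified by TaqMan qRT-PCR, normalized to ACTB, GAPDH and POLR2A, with bidirectional fitting against DMSO.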

[18] = read-out: Cellular tumor antigen p53 (Homo sapiens) (UniProt P04637); assay: LTEA_HepaRG_TP53: Life Technologies and Expression Analysis (LTEA) Assay for Tumor Protein P53 (TP53) using HepaRG (AID 2283537)
In short: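 Gain or loss of TP53 mRNA signal is scored relative to 0.5% DMSO after 48 h chemical treatment of HepaRG liver cells, tested in duplicate at eight half-log concentrations up to 100 uM.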

[19] = read-out: UDP glucuronosyltransferase (UGT1A1), UGT1A1 (gene 54658); assay: LTEA_HepaRG_UGT1A1: Life Technologies and Expression Analysis (LTEA) Assay for UDP glucuronosyltransferase (UGT1A1) using HepaRG (AID 2283538)
In short: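 Differentiated human HepaRG cells in serum-free induction medium were exposed in duplicate for 48 h to eight half-log concentrations up to 100 uM in 0.5% DMSO. UGT1A1 mRNA was quantified by TaqMan qRT-PCR, normalized to ACTB, GAPDH and POLR2A, and fitted bidirectionally against DMSO.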

[20] = read-out: TIMP1, TIMP1 (gene 7076); assay: LTEA_HepaRG_TIMP1: Life Technologies and Expression Analysis (LTEA) Assay for TIMP1 using HepaRG (AID 2283534);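 note: TaqMan qRT-PCR signal normalized to ACTB GAPDH and POLR2A housekeeping genes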
In short: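 We dosed human liver HepaRG cultures for 48 hours with up to 100 uM test chemical and measured TIMP1 expression by qRT-PCR. Activity in either direction is fitted relative to the 0.5% DMSO vehicle.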

Measured: AC50

Cellular tumor antigen p53 (Homo sapiens), sequence (P04637 whole entry, looked up): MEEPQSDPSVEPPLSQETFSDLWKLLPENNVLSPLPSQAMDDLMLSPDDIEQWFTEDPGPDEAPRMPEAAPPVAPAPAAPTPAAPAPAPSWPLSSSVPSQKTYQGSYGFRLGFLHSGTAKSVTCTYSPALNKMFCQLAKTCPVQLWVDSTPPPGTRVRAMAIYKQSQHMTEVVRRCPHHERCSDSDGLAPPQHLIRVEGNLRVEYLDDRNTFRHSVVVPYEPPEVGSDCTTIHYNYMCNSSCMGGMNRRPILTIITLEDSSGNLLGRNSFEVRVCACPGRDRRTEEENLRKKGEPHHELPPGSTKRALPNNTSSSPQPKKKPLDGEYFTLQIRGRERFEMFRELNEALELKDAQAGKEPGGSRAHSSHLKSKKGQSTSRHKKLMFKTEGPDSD
Nuclear factor erythroid 2-related factor 2 (Homo sapiens), sequence (Q16236 whole entry, looked up): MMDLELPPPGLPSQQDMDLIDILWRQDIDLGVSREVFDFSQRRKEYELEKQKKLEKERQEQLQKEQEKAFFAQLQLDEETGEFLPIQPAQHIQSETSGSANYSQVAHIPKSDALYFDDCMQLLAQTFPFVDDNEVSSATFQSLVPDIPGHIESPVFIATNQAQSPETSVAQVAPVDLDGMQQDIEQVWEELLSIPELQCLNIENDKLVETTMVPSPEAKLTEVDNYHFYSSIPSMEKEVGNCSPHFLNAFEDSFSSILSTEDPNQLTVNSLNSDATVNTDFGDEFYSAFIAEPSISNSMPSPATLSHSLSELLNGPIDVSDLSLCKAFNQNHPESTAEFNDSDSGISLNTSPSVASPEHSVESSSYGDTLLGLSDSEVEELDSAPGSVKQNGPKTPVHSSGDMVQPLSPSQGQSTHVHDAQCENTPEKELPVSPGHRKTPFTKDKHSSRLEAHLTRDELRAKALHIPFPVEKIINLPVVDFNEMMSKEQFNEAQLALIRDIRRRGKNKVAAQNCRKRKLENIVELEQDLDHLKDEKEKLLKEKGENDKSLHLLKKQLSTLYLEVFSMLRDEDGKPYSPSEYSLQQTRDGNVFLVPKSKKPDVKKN
Signal transducer and activator of transcription 3 (Homo sapiens), sequence (P40763 whole entry, looked up): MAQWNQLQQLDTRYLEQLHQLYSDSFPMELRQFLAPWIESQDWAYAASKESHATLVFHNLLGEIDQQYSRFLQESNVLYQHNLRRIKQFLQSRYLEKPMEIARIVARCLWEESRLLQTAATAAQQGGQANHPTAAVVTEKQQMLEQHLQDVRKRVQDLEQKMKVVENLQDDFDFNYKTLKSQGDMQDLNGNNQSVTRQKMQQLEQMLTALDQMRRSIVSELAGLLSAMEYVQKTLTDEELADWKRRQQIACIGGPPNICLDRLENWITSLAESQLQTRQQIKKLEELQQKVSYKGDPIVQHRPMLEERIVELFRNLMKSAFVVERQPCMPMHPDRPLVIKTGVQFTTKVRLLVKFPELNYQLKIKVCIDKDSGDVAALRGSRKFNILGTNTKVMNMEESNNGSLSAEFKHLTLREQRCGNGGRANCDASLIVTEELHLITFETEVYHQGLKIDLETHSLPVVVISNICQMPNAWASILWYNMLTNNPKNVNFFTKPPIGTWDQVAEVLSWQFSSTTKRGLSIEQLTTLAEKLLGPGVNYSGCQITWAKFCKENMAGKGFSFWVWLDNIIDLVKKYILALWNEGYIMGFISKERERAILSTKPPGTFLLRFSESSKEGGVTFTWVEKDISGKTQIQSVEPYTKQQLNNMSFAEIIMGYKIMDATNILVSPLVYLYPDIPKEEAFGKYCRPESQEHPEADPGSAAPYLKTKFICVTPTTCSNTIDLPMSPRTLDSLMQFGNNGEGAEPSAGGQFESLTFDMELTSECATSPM
Nuclear factor NF-kappa-B p105 subunit (Homo sapiens), sequence (P19838 whole entry, looked up): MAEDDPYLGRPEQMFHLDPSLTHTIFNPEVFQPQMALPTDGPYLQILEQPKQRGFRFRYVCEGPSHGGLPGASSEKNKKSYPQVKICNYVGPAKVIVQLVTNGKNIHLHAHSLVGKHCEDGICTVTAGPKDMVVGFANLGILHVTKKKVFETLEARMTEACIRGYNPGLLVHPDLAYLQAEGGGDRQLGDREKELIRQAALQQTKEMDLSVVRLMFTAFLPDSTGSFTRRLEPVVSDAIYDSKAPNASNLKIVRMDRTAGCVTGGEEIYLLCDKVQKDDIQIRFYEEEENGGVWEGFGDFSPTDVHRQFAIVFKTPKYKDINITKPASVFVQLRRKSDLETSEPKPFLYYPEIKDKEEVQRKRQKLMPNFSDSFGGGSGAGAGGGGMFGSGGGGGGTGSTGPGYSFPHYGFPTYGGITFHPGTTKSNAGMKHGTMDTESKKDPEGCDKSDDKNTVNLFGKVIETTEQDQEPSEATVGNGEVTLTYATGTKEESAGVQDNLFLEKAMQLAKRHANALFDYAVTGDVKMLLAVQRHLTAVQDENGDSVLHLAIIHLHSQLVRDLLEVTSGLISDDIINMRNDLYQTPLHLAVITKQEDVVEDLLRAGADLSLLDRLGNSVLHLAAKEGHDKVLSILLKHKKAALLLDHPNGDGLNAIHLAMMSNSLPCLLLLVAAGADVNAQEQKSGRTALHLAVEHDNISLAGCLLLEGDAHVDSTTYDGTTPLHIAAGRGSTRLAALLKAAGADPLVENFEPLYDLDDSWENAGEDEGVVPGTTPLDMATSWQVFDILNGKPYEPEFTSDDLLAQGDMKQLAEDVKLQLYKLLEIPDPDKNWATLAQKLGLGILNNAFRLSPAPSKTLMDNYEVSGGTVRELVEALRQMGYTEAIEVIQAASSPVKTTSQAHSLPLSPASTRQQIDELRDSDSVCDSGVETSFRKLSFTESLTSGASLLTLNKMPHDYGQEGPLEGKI

CCSC(=O)N1CCCCCC1
active: [3] 12.6 µM
inactive: [1] | [2] | [4] | [5] | [6] | [7] | [8] | [9] | [10] | [11] | [12] | [13] | [14] | [15] | [16] | [17] | [18] | [19]

CN/C(=N\[N+](=O)[O-])NCc1cnc(Cl)s1
inactive: [1] | [2] | [4] | [5] | [6] | [8] | [9] | [10] | [11] | [12] | [13] | [14] | [15] | [20] | [16] | [18]
active: [7] 36.6 µM | [17] 50 µM

CCCCC(C#N)(Cn1cncn1)c1ccc(Cl)cc1 (stereo not given)
active: [1] 73.1 µM | [15] 50 µM | [17] 25 µM | [19] 12.2 µM
inactive: [2] | [4] | [5] | [6] | [7] | [8] | [9] | [10] | [11] | [12] | [13] | [14] | [16] | [18]

O=P(O)(O)CCCl
active: [18] 0.254 µM
inactive: [1] | [2] | [3] | [4] | [5] | [6] | [7] | [8] | [9] | [10] | [11] | [12] | [13] | [14] | [15] | [16] | [17] | [19]

COCC(=O)N(c1c(C)cccc1C)C(C)C(=O)OC (stereo not given)
inactive: [1] | [2] | [4] | [5] | [6] | [7] | [8] | [9] | [10] | [11] | [12] | [13] | [14] | [15] | [20] | [16] | [17] | [18]

Cc1cnc(C2=NC(C)(C(C)C)C(=O)N2)c(C(=O)O)c1 (stereo not given)
inactive: [1] | [2] | [4] | [5] | [6] | [7] | [8] | [9] | [10] | [11] | [12] | [13] | [14] | [15] | [20] | [16] | [17] | [18]

Source: PubChem BioAssay (EPA / NIEHS)
